Assay results from ChEMBL document CHEMBL5308504, “Tm Shift (DSF) assay results for EUbOPEN Chemogenomics Library” (2023).
Numbered stars: 1 amine (or outer) side, 2 acyl side, 3 side chain; on linkers, the order of the positions; unused ones are H or OH. Bridge positions count the residues as written; N and C are the ends. Square brackets hold non-standard residues; d marks the D form. Peptide text beside a SMILES is read from it. I, II: the chains in the order shown. Hexamethylenediamine = C(CCCN[*:2])CCN[*:1]; Dip = N[C@H](C(=O)O)C(c1ccccc1)c1ccccc1; Chg = N[C@H](C(=O)O)C1CCCCC1; NMeA = CN[C@@H](C)C(=O)O

Legend:
Details in all cases: Compound concentration 20.0 uM, Protein concentration 2.0 uM, Result type QC Liability
[1] = target: Tyrosine-protein kinase ABL1 (Homo sapiens) (UniProt P00519)
[2] = target: Cyclin-dependent kinase 2 (Homo sapiens) (UniProt P24941)
[3] = target: Casein kinase I isoform delta (Homo sapiens) (UniProt P48730)
[4] = target: Glycogen synthase kinase-3 beta (Homo sapiens) (UniProt P49841)
[5] = target: Mitogen-activated protein kinase 1 (Homo sapiens) (UniProt P28482)
[6] = target: T1, Aurora kinase A (Homo sapiens) (UniProt O14965)
T1 sequence (whole entry): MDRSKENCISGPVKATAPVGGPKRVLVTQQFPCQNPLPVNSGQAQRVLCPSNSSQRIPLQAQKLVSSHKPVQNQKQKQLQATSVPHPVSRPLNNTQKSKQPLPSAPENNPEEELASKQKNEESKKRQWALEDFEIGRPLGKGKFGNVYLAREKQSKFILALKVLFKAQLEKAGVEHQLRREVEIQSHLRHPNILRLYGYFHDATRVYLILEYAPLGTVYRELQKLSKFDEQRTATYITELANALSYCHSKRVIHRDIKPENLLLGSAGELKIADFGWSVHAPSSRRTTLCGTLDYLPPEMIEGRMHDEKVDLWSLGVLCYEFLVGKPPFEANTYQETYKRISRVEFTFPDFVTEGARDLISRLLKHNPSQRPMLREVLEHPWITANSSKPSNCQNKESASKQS

Tyrosine-protein kinase ABL1 (Homo sapiens), sequence (P00519 whole entry): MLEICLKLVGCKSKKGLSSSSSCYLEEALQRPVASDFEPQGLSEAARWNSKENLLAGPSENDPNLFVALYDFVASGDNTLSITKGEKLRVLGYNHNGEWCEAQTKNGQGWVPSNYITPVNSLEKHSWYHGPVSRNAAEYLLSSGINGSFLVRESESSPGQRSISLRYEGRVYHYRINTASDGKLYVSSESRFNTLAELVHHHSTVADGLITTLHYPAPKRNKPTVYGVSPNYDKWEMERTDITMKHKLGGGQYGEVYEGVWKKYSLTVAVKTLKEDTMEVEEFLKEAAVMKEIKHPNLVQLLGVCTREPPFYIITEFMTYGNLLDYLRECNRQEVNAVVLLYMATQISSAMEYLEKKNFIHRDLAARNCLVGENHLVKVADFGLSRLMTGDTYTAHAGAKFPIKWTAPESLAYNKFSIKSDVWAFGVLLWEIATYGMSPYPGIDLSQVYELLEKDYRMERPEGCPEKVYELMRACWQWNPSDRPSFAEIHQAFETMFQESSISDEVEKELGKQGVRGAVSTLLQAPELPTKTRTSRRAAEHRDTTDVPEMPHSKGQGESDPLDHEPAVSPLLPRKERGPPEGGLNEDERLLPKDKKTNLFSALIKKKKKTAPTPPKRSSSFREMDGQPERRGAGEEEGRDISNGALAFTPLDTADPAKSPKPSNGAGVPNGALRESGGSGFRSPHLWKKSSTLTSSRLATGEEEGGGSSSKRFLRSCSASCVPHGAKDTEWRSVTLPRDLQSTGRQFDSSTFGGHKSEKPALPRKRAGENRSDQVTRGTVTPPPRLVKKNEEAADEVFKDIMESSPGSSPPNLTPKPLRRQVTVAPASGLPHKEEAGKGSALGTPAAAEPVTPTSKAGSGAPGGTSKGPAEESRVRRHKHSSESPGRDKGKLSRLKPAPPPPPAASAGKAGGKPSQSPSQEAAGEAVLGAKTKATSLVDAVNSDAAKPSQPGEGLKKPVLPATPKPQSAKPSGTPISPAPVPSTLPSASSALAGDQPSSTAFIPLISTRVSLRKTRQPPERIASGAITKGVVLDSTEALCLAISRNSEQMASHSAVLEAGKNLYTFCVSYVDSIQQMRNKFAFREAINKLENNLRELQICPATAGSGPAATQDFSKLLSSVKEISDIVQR
Glycogen synthase kinase-3 beta (Homo sapiens), sequence (P49841 whole entry, looked up): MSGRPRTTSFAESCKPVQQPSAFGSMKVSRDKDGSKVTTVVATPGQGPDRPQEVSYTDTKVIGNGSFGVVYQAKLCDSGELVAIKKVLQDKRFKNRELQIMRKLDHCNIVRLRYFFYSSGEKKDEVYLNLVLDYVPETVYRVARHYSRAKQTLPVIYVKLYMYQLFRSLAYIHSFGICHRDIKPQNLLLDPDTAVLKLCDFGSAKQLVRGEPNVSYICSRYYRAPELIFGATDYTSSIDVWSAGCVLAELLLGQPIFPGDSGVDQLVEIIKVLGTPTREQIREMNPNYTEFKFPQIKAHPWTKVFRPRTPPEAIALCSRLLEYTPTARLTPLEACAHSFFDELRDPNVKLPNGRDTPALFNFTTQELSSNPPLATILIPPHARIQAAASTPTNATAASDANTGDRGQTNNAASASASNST
Mitogen-activated protein kinase 1 (Homo sapiens), sequence (P28482 whole entry): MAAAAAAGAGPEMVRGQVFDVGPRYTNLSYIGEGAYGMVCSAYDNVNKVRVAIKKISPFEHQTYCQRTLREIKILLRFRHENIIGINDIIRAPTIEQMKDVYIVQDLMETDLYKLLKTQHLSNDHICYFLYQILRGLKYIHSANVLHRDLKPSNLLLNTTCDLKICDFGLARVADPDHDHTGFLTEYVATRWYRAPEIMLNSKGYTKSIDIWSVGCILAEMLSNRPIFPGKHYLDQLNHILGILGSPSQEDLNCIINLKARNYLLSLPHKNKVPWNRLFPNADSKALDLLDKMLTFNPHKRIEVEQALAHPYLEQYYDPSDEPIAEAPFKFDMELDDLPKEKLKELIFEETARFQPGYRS
Casein kinase I isoform delta (Homo sapiens), sequence (P48730 whole entry, looked up, canonical isoform): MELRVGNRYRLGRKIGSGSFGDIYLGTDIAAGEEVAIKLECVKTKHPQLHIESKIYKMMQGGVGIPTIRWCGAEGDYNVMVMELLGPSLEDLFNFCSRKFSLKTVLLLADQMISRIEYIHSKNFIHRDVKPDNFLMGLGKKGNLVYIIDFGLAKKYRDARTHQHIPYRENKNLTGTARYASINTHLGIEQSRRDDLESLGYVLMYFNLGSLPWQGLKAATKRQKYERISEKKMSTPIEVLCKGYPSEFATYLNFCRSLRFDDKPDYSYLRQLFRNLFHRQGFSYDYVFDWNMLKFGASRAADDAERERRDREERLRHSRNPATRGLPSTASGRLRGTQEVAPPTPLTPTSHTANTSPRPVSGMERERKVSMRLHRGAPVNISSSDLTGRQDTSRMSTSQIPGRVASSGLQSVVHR

Row | Structure (SMILES) | ΔTm [1] [°C] | ΔTm [2] [°C] | ΔTm [3] [°C] | ΔTm [4] [°C] | ΔTm [5] [°C] | ΔTm [6] [°C]
1 | O=C(Nc1snnc1C(=O)Nc1ccc(N2CCCC2)cc1)c1cncc(C(F)(F)F)c1 | 0.66 | 0.59 | 1.04 | -1.38 | 0.03 | -0.75
2 | C=C1/C(=C\C=C2/CCC[C@]3(C)[C@@H]([C@H](C)CCCC(C)(C)O)CC[C@@H]23)C[C@@H](O)C[C@@H]1O | -0.27 | -4.7 | 0 | -6.39 | -0.74 | -10
3 | Cn1c(C2(NC(=O)c3ccc(NCC4CCCCC4)nc3)CCC2)nc2ccc(/C=C/C(=O)O)cc21 | 0.22 | 0.23 | 0.38 | -1.07 | 0.02 | 0.04
4 | COc1cc2nc(C)nc(NC3(c4ccccc4)CC3)c2cc1OC | 0.57 | 0.41 | 0.15 | -0.3 | 0.33 | 0.65
5 | C1=Cc2ccccc2C(=C2CCN(CCCCc3nnn[nH]3)CC2)c2ccccc21 | -0.16 | 0.18 | -0.15 | 0.27 | -0.08 | -0.37
6 | Cc1cc(CN)cc(C)c1-c1ncn(C)c1-c1cncn1C | 0.16 | -0.16 | 0.37 | 0.19 | 0.11 | -0.37
7 | CNC(=O)c1cc(C(=O)N[C@H]2[C@@H]3COC[C@@H]32)cc2c1O[C@@H](CF)[C@@H]2c1ccccc1 | -0.03 | 0.5 | 0.22 | -0.96 | 0.58 | -0.12
8 | C[C@@H]1CN(CC(=O)N2CC(C)(C)c3nc(CO)c(Cc4ccc(F)cc4)cc32)[C@@H](CN2CCOC[C@H]2C)CN1 | 0.35 | 0.82 | -0.16 | -0.02 | 0.01 | -0.39
9 | CC(C(=O)Nc1cc(C#N)ccc1CCCC(=O)O)c1ccc(F)c2ccccc12 (stereo not given) | 0.96 | 0.61 | 0.09 | 0.53 | -0.07 | -0.36
10 | CN[C@@H](C)C(=O)N[C@H](C(=O)N1CCC[C@H]1C(=O)N[C@H](C(=O)NCCCCCCNC(=O)[C@@H](NC(=O)[C@@H]1CCCN1C(=O)[C@@H](NC(=O)[C@H](C)NC)C1CCCCC1)C(c1ccccc1)c1ccccc1)C(c1ccccc1)c1ccccc1)C1CCCCC1 (I: H-[NMeA][Chg]P[Dip] / II: H-[NMeA][Chg]P[Dip]; linker I:C-II:C via Hexamethylenediamine) | -0.65 | -1.8 | -0.57 | -0.94 | -1.01 | -1.85
11 | CN(C)[C@H]1C[C@H](n2cnc(-c3ccc(F)cn3)c2-c2ccnc3[nH]ccc23)C1 | 0.17 | 0.4 | 4.93 | -0.83 | 0.21 | -0.76
12 | CCOC(=O)N1CCC(CN(Cc2ccc(Cl)cc2)Cc2ccc([N+](=O)[O-])s2)C1 (stereo not given) | 0.47 | 0.83 | 1.17 | -0.64 | 0.21 | -0.41
13 | Cc1nc2cccnc2n2c(-c3cc([C@@]4(O)CCCOC4)ccc3Cl)nnc12 | -0.53 | 0.88 | 0.26 | -0.63 | 0 | -0.06
14 | CC1CNCCc2c1nc1ccnn1c2N1CC(C(=O)N2CCC(C)(C)C2)C1 (stereo not given) | 0.04 | 0.37 | 0.46 | -0.58 | 0.2 | -0.21
15 | COC(=O)Nc1nc2c(s1)-c1c(c(-c3cccnc3)nn1-c1ccc(C3(N(C)C)CC3)cc1)CC2 | 0.57 | 0.64 | -0.25 | -0.71 | 0.36 | -0.79
16 | Cc1nn(-c2ccccc2)c(Nc2ccccc2C(=O)O)c1-c1cc2nccnc2c(F)c1F | -0.68 | 0.56 | 0.22 | 1 | 0.47 | 0.69
17 | Cc1cc(C2CCCNC2)ccc1Nc1ncc(Br)c(NCc2cccc3c2C(C)(C)C(=O)N3)n1 (stereo not given) | 1.52 | 2.03 | 0.34 | 1.91 | 2.1 | 3.81
18 | CN[C@@H]1CC[C@@H](c2ccc(Cl)c(Cl)c2)c2ccccc21 | -0.02 | 0.01 | 0.01 | -0.7 | 0 | -0.47
19 | COc1cc2nc(-c3cc(F)ccc3O)nc(N[C@@H]3CNC[C@H]3C(C)(C)O)c2cc1OC | 2.31 | 3.24 | 4.64 | 3.22 | 3 | 3.06
20 | COc1cccc(CNc2ccc(S(=O)(=O)Nc3nc4ccccc4s3)cc2)c1O | 0.16 | 0.93 | 0.86 | 0.88 | -0.57 | 1.13
21 | Nc1nccc(-c2c(-c3ccc(F)cc3)ncn2C2CCCCC2)n1 | 2.76 | -0.08 | 8.08 | 2.6 | 0.33 | -0.66
22 | Nc1ncnc2c1ccn2[C@@H]1O[C@H]([C@@H](O)c2ccccc2)[C@@H](O)[C@H]1O | 0.21 | 0.7 | 0.65 | -0.88 | 0.25 | -1.22
23 | Fc1ccc(-c2nc(-c3ccc4ccccc4c3F)[nH]c2-c2ccncc2)cc1 | 4.64 | -0.5 | 4.6 | 8.59 | 0.03 | 0.26
24 | CCS(=O)(=O)Nc1cccc(Oc2cncc(Nc3ccc(I)cc3F)c2C(N)=O)c1 | 0.95 | 0.72 | -0.53 | -0.71 | -2.21 | 1.45
25 | COc1cc(C(=O)NCCOCCOCCOCCC(=O)Nc2cccc3c2C(=O)N(C2CCC(=O)NC2=O)C3=O)ccc1Nc1ncc(C(F)(F)F)c(Oc2cccc3c2C(=O)CC3)n1 (stereo not given) | -0.1 | -0.45 | -2.13 | -0.22 | -2.51 | 0.92
